# Measurements: the OligoGym collection
# Molecular target: SMC5
# Assay: pooled miR-30 sensor sort-seq; sequence = guide strand
# Conditions: shRNA
# Note: reference of the scale not given here.
row,Sequence,sensor-assay potency score (higher = more potent)
1,TTTCCTTTCTATAACATCTTGC,0.304
2,TATAAATCTGTTTTAATCGGGT,-0.0428
3,TAAATCTAAATGTCGCTTCCGT,0.849

# Molecular target: SMCP
# Assay: as above
# Conditions: shRNA
row,Sequence,sensor-assay potency score (higher = more potent)
1,TAAGGGGTGAGACTTCAGGCTT,-0.603
2,TTTGCTGGGCAGCATTTACTGT,-0.976
3,TTGTCCTGAGTTTGCGGTGAGT,-1.27
4,TTGGTCTCCAAACCACAGCACC,-1.3
5,TGACTGGCAGCACTGGTTCTGC,-1.04
6,TTGATTGCCTTTTGACTGGCAG,0.000564
7,TTTGCGGTGAGTTGGGCTCAGA,-1.18
8,TTTTGACTGGCAGCACTGGTTC,-0.818
9,TTGGTGGGCAGCATTGACTGCC,-0.359
10,TCTAAACACAGGTCTAGCCTGA,0.141
11,TTGTGTTTTGGTGGGCAGCATT,-1.54
12,TTTGGTGGGCAGCATTGACTGC,-0.712

# Molecular target: SMCR7L
# Assay: as above
# Conditions: shRNA
row,Sequence,sensor-assay potency score (higher = more potent)
1,TAGCCAAGTGTATCTAACGGAG,-1.24
2,TACATTGCAATAAATACTGCAA,0.27
3,TAAGTAGCTGATAAGTCCCCTC,-0.665
4,AAACATGCTATCACAGCTCTTC,0.268
5,TTCTCCTGCAGGGACATGCGGA,-1.36
6,TTGTCTGTCTGACCCCTGCAGC,-0.951
7,TTGCATTCAGCTTATCCTGTGT,0.0334
8,TTAAACATTCCTCCCCACCTTC,-0.361
9,TGACTTCTTCAAGTCTACCTGG,-0.253
10,TATGTCCACAGCAGCTTGCTTG,-1.35
11,TTGCTCTAAGGCCACATCCTAG,-1.5
12,TTCTACTCCAGGAACCGTGGTC,0.223

# Molecular target: SMYD2
# Assay: as above
# Conditions: shRNA
row,Sequence,sensor-assay potency score (higher = more potent)
1,TTTTCTGTCCATATTGCAGGGC,-0.2
2,TTTGCCGTGAGCTACTTCCATG,-1.61
3,TACAGCTCTGACTTCTGCCAGG,-0.948
4,TAGGTCACAATGACATTGGGGC,0.446
5,TTACTGTCCTCAAACACAGAGC,-0.927
6,TTAACCGGTCATTTCTATCTTC,0.511
7,TTATCCTTGTCCTTGGTGGTAC,-0.716
8,TTGACCGTGAGCACGTAGGCAT,-0.166
9,TACAGGAGATCAATATAGCTGG,-0.203
10,TAACATATGAAACCATGCCATT,-1.62
11,TAGTCTTACAGTCTCCGAGGGA,-0.703
12,TTAAGGTTTCTGAACTAAGTGT,-0.419
